Assay [1] is described as follows: reduced mouse 2C T cell binding to pMHC/ICAM-1 vesicles – MLPCN validation set, flow cytometry, LFA-1/ICAM-1 modulator project, pilot screen (AID 2523;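 active means response below a set limit, under 55% cells CD8-positive and vesicle-bound, and CD8 cells' 90th-percentile brightness under 279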;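 on vesicle binding response: mean PE anti-B7-1 fluorescence of CD8+ cells relative to row control; 100% = QL9-loaded vesicles with DMSO vehicle in the same plate row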). As to conditions: 2C mouse CD8+ T cells, at 7 µM, stronger effect = lower value; double positive events: measured here: CD8+/vesicle+ event percentage. Background: A flow cytometer gives signals particle by particle.
The target of assay [2] is Integrin beta-1 (Homo sapiens) + Integrin alpha-4 (Homo sapiens) (UniProt P13612+P05556). In words: alpha4beta1 integrin LIBS antibody binding reduction – U937 cells, HUTS-21 mAb, flow cytometry, validation set, VLA-4 allosteric modulator project, pilot screen (AID 2674;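 active means inhibition above 50%, about 3 SD of the validation set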;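 further: antibody binding induced by the VLA-4 ligand LDV present at three times its Kd; 0% = LDV ligand with antibody and no compound and 100% = antibody without LDV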). The settings on record: HUTS-21 LIBS mAb binding, at 6.7 µM, stronger effect = higher value, binding induced by LDV ligand.

The nature of assay [3]: calorie-restriction mimetic ROS inhibitors, yeast – validation compound set, pilot screen (AID 2706;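 active means superoxide response below 65% of plate, a cut near 3 SD across the whole screen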;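 further: yeast exposed to compound for one week at 30 degrees C before staining; 100% = mean of all compound wells on the same plate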). The settings on record: S. cerevisiae aging, superoxide DHE fluorescence; at 10 µM, stronger effect = lower value.
Assay [4] addresses Beta-adrenergic receptor kinase 1 (Homo sapiens) (UniProt P25098). As to the kind of experiment: GRK2 binders displacing RNA aptamer, biochemical, validation, human GRK2, bead flow cytometry (AID 488806;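 active means aptamer binding inhibition above 30%, about 3 SD of noise from non-fluorescent compounds; inactive means inhibition at or below 30%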). The settings on record: bead-bound GRK2, FAM-aptamer displacement, at 10 µM, stronger effect = higher value.
Assay [5] concerns the target Beta-2 adrenergic receptor (Homo sapiens) (UniProt P07550). As to the kind of experiment: agonist-induced loss of surface beta2AR – cell-based, FAP fluorogen, flow cytometry, validation set, pilot screen (AID 504459;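 active means percent response above 42, roughly 3 SD of non-fluorescent test compounds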;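 further: agonist-driven loss of surface beta2AR via internalization measured by FAP dye flow cytometry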). As to conditions: Am2.2-beta2AR cells, at 10 µM, stronger effect = higher value.
In assay [6] the target is AP-2 complex subunit beta (Homo sapiens) (UniProt P63010). As to the kind of experiment: beta-arrestin/AP2 interaction blockers – biochemical, validation set, GST-AP2 beads, flow cytometry, pilot screen (AID 504541).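 Further: AP2 carries R879A mutation and is captured from E. coli lysate; bead-bound FITC arrestin peptide fluorescence measuring arrestin peptide binding to AP2; 0% = DMSO wells and 100% = excess unlabeled arrestin peptide control.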 The settings on record: FITC arrestin peptide, at 10 µM, stronger effect = higher value, AP2 beta2 appendage fragment, R879A mutant.
The nature of assay [7]: cytosolic pH regulators acting via V-ATPase – S. cerevisiae, pHLuorin, HTS validation (AID 504600; in the data active means response above about 15%;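 further: plate controls were DMSO for no effect and reference compound for full effect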). The settings on record: V-ATPase proton transport, at 10 µM, stronger effect = higher value.
The test system of assay [8] is anti-desmoglein-3 scFv antibody binding to human DSG3. As to the kind of experiment: blockers of pathogenic pemphigus antibody–desmoglein-3 binding – biochemical, validation compound set, bead-based, flow cytometry, pilot screen (AID 588368;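 active means binding below the plate cutoff, the plate median minus 3 SD, with a reading above zero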;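 further: signal is the median channel fluorescence of bead-bound GFP antibody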). As to conditions: Protein G beads, DSG3-Fc, scFv-GFP binding, at 10 µM, stronger effect = lower value.
A short description of assay [9]: Nile Red efflux blockade in pump-expressing yeast – validation compound set, multiplex, phenotypic, pilot screen (AID 588506;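 active means efflux inhibition above 0.42, the validation set average plus 4 SD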;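 further: Nile Red retained in cells so higher fluorescence means more efflux inhibition; 0 = negative control wells and 1 = enniatin B 25 µM full block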). The settings on record: S. cerevisiae pump-expressing triplex, Nile Red efflux flow cytometry; at 10 µM; stronger effect = higher value; the pumps come from Candida albicans.
The target of assay [10] is ATP-binding cassette sub-family B member 6 (Homo sapiens) (UniProt Q9NP58). In words: blockers of ABCB6-driven porphyrin uptake – K562-ABCB6 cells, flow cytometry, validation set, pilot screen (AID 588550;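 active means inhibition above the screen-wide mean plus 3 SD, about 51%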;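 further: 0% = DMSO wells and 100% = benzethonium chloride 70 µM positive control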). The settings on record: K562-ABCB6 porphyrin accumulation, 1 h, at 10 µM, stronger effect = higher value.
The nature of assay [11]: AML differentiation inducers, ER-HoxA9 marrow cells – cell-based, GFP/MAC1 double positive, flow cytometry, validation set, primary screen (AID 588685;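 active means differentiation response of at least 50%, scaled between solvent and reference control, from cells with both markers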;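 further: compound exposure lasts four days before antibody staining and flow analysis; 0% = DMSO wells and 100% = 5 µM fulvestrant positive control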). The settings on record: stronger effect = higher value, normalized: vehicle 0, fulvestrant 100.

Molecules are shown by their SMILES. Active and inactive are the calls of the source.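 How the source made its calls, unless noted: active means inhibition above 54%, about 3 SD of non-fluorescent compounds; inactive means the rest.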

Integrin beta-1 (Homo sapiens) + Integrin alpha-4 (Homo sapiens), sequence (P05556 whole entry, looked up): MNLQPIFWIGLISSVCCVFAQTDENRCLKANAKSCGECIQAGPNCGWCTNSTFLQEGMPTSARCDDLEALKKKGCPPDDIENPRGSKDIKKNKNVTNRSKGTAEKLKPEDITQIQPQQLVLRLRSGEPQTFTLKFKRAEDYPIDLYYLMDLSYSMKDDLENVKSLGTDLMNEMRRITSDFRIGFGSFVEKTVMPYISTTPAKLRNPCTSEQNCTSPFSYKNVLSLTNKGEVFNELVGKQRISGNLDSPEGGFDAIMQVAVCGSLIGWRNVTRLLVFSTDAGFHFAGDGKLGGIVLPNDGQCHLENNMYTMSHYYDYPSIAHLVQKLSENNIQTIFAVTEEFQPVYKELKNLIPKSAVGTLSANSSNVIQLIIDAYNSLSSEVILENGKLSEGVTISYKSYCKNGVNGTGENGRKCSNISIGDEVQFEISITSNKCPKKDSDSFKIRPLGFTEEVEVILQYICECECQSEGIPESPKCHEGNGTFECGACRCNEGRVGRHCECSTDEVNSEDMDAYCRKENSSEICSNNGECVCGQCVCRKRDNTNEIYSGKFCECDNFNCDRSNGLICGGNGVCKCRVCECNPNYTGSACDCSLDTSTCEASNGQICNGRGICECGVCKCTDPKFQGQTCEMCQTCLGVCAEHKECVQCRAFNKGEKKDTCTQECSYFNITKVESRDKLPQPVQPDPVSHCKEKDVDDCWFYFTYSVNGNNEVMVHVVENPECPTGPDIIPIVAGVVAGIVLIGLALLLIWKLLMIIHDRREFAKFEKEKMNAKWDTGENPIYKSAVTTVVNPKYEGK
Integrin beta-1 (Homo sapiens) + Integrin alpha-4 (Homo sapiens), sequence (P13612 whole entry, looked up): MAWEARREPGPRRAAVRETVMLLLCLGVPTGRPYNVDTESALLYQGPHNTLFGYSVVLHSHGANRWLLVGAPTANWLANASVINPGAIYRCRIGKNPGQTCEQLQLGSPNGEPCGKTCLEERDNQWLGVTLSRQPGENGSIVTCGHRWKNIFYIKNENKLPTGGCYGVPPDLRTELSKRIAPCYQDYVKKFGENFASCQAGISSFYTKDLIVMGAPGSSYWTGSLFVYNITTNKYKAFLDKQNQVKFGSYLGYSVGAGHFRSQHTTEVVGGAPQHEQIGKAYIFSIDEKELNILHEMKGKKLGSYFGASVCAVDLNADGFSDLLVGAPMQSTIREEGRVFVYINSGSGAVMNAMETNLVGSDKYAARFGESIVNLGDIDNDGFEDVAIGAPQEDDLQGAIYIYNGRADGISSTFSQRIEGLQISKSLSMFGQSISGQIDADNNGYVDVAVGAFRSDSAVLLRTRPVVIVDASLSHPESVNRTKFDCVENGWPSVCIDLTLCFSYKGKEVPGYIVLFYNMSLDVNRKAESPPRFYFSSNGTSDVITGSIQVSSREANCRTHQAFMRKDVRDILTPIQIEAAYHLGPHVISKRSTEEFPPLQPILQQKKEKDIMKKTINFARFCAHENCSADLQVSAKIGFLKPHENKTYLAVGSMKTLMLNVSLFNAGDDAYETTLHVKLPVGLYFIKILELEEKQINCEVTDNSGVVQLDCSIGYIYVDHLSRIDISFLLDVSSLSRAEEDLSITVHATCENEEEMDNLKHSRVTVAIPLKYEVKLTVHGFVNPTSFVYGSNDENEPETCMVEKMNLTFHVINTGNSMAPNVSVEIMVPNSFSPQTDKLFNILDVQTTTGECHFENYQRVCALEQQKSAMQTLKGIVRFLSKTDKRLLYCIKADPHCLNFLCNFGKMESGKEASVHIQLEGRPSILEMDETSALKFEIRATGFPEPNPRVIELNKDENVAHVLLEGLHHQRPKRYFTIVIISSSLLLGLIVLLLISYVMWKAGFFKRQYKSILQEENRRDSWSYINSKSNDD
Beta-adrenergic receptor kinase 1 (Homo sapiens), sequence (P25098 whole entry, looked up): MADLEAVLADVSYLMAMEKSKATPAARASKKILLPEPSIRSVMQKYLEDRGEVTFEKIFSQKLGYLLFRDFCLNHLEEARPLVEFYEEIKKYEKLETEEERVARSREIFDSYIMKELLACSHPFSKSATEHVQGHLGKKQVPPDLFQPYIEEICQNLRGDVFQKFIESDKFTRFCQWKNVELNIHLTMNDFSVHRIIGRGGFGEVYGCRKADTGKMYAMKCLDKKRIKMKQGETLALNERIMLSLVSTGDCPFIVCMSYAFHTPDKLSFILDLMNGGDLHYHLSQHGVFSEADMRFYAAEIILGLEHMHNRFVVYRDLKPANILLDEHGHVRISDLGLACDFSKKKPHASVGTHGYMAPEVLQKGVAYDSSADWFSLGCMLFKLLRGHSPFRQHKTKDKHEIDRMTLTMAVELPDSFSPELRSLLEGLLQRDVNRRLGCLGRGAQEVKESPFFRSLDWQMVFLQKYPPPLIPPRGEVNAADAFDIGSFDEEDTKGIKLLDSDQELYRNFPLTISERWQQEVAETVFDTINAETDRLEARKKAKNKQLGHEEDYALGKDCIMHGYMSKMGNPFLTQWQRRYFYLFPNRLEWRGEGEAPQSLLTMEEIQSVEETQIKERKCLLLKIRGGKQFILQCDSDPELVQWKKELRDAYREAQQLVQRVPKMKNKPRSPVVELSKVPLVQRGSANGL
AP-2 complex subunit beta (Homo sapiens), sequence (P63010 whole entry, looked up, the tested form may be a part, one chain of several): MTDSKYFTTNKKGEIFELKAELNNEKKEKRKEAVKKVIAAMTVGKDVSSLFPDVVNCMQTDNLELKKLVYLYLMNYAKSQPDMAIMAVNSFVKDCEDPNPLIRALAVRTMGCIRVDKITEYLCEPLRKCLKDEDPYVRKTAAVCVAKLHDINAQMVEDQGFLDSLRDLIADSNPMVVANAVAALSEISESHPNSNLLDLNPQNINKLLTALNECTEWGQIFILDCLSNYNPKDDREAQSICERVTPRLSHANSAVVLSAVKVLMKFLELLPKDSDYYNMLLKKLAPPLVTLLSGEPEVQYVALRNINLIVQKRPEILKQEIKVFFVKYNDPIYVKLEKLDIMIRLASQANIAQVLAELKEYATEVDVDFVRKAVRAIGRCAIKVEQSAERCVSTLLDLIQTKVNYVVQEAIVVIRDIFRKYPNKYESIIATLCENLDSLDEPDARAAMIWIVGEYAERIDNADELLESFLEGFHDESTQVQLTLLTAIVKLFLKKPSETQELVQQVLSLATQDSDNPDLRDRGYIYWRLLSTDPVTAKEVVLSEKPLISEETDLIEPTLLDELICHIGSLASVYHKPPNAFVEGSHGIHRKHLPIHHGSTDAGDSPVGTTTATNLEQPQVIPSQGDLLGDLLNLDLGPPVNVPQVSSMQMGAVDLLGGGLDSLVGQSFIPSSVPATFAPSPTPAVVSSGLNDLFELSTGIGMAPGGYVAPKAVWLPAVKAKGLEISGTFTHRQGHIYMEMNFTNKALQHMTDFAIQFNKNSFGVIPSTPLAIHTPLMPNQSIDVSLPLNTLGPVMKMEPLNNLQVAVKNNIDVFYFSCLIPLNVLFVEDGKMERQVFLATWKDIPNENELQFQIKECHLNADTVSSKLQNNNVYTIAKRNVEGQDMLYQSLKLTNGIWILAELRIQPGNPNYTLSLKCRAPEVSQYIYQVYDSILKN
Beta-2 adrenergic receptor (Homo sapiens), sequence (P07550 whole entry, looked up): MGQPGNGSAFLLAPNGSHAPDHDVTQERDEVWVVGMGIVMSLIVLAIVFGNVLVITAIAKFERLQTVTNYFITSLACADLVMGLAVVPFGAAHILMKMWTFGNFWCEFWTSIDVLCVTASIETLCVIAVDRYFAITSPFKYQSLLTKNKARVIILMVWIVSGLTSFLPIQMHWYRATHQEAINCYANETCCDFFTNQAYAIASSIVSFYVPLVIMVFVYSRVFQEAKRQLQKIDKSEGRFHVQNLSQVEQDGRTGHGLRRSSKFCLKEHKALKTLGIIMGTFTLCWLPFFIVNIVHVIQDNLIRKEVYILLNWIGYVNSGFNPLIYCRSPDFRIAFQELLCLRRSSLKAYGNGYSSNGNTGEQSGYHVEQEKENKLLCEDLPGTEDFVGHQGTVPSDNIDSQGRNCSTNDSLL
ATP-binding cassette sub-family B member 6 (Homo sapiens), sequence (Q9NP58 whole entry, looked up): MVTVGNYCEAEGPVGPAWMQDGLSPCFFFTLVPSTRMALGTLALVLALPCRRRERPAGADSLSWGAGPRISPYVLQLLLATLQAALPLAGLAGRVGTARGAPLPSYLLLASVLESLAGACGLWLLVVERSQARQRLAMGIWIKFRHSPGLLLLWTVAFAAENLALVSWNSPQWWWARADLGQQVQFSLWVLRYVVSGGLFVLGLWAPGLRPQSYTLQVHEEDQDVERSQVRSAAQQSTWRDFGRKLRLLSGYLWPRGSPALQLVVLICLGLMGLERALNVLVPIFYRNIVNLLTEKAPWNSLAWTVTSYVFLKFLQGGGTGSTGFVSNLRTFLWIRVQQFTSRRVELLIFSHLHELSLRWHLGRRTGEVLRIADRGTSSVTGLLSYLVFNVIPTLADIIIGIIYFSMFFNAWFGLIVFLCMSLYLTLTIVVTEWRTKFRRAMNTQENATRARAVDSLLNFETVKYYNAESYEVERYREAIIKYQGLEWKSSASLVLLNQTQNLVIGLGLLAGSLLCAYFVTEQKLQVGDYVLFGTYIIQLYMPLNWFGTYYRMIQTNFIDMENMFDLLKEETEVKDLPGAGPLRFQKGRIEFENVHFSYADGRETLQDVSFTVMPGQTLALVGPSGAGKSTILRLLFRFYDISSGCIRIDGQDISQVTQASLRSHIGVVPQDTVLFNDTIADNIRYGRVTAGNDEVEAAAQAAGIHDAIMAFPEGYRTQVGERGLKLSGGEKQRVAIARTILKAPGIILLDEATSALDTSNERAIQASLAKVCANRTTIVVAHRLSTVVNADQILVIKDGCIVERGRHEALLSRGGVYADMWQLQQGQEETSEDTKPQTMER

On to `CC(C)OC(=O)CC1C(=O)NCCN1C(=S)NC(=O)c1ccccc1Cl` (stereo unspecified), for which the double positive events in assay [1] was 57.9%. Besides, the vesicle binding response in [1] was 115% (inactive). In addition, the figures for the inhibition in assay [2], in assay [6] and in assay [10] were -5.11% (inactive), 7.65% (inactive) and -197% (inactive), respectively. The superoxide response (% of plate) in assay [3] is 94.8% (inactive). Besides, in assay [4], the aptamer binding inhibition is 1% (inactive). In addition, the response is 11.7% (inactive) in [5] and -6.29% (inactive) in assay [7]. For the same compound, the binding (% of control) in assay [8] is 111% (inactive). The efflux inhibition (fraction of control) in assay [9] was 0 (inactive). Also, the differentiation response in assay [11] is -10.4% (inactive).

For the compound `COc1ccccc1C(CC(=O)Nc1ccccc1C)c1ccc(OC(C)C)cc1` (stereo unspecified), the double positive events in assay [1] amounted to 63.5%. For the same compound, in assay [1], the vesicle binding response is 263% (inactive). Further, the inhibition in assay [2] is 9.95% (inactive); in assay [6], -4.43% (inactive); in assay [10] it was 0% (inactive). In addition, the superoxide response (% of plate) in assay [3] was 92.7% (inactive). In addition, in assay [4], the aptamer binding inhibition was 4% (inactive). The response in [5] was -15% (inactive); in [7], -5.65% (inactive). Besides, in assay [8], the binding (% of control) was 105% (inactive). In [9], the efflux inhibition (fraction of control) is 0.54 (active). In addition, the differentiation response in assay [11] is -1.05% (inactive).

With `CC1(C)Cc2nc3oc4c(NCc5ccccc5)ncnc4c3cc2CO1`, the double positive events in assay [1] is 49.8%. In assay [1], the vesicle binding response is 183% (inactive). Further, the results for the inhibition in assay [2], in assay [6] and in assay [10] were 4.42% (inactive), -8.27% (inactive) and 5% (inactive), respectively. In assay [3], the superoxide response (% of plate) was 95.3% (inactive). The aptamer binding inhibition in assay [4] was -2% (inactive). In addition, the response in assay [7] was -4.11% (inactive). Besides, the binding (% of control) in [8] is 105% (inactive). In assay [9], the efflux inhibition (fraction of control) is -0.2 (inactive). In [11], the differentiation response is 0% (inactive).

On to `COc1ccc(CCn2c(C)cc3c(c2=O)C(c2ccncc2)C(C#N)=C(N)O3)cc1OC` (stereo unspecified), for which the double positive events in assay [1] stood at 59.3%. The vesicle binding response in assay [1] is 179% (inactive). In addition, the inhibition was -1.79% (inactive) in [2], -6.51% (inactive) in assay [6] and 6% (inactive) in [10]. Besides, the superoxide response (% of plate) in assay [3] was 102% (inactive). Besides, the aptamer binding inhibition in assay [4] is 6% (inactive). The response in assay [5] was 10.6% (inactive); in assay [7], 0.22% (inactive). Also, the binding (% of control) in assay [8] was 101% (inactive). Also, in assay [9], the efflux inhibition (fraction of control) was -0.13 (inactive). Further, the differentiation response in assay [11] was 12% (inactive).

In assay [1], `O=C1CC(c2ccc(F)cc2)Cc2nc(NCC3CCCO3)ncc21` (stereo unspecified) yielded a double positive events of 55.2%. In addition, the vesicle binding response in assay [1] is 192% (inactive). The values for the inhibition in assay [2], in assay [6] and in [10] were 6.29% (inactive), -9.45% (inactive) and 7% (inactive), respectively. Besides, in [3], the superoxide response (% of plate) was 99.1% (inactive). Besides, the aptamer binding inhibition in assay [4] is 3% (inactive). Also, the response in assay [7] was -2.69% (inactive). Further, the binding (% of control) in assay [8] was 99.8% (inactive). For the same compound, the efflux inhibition (fraction of control) in assay [9] is -0.12 (inactive). Further, the differentiation response in assay [11] is 38.5% (inactive).

As for `O=c1cc(Cn2ccnc2)c2cc3c(cc2o1)CCC3`, in assay [1], the double positive events stood at 57.6%. The vesicle binding response in [1] was 143% (inactive). For the same compound, the inhibition in assay [2] was -11.3% (inactive); in assay [6] it was 8.12% (inactive); in assay [10], 2% (inactive). The superoxide response (% of plate) in assay [3] was 99.2% (inactive). For the same compound, in assay [4], the aptamer binding inhibition is -2% (inactive). Moreover, the response in assay [5] is -7.31% (inactive); in assay [7], -1.72% (inactive). Moreover, the binding (% of control) in [8] is 105% (inactive). Also, the efflux inhibition (fraction of control) in [9] was 0.08 (inactive). Also, the differentiation response in [11] was 48.8% (inactive).

`Cn1c2ccc(CC(=O)O)cc2c2cc(CC(=O)O)ccc21`: the double positive events in assay [1] is 61.4%. The vesicle binding response in assay [1] is 244% (inactive). The inhibition in [2] was 10.5% (inactive); in assay [6], 2.08% (inactive); in [10], 6% (inactive). Moreover, in assay [3], the superoxide response (% of plate) is 92.3% (inactive). The aptamer binding inhibition in [4] is 3% (inactive). Moreover, the response in [5] was -8.9% (inactive); in assay [7], 1.83% (inactive). Moreover, in assay [8], the binding (% of control) is 101% (inactive). Besides, the efflux inhibition (fraction of control) in [9] was -0.21 (inactive). For the same compound, in [11], the differentiation response is 8.8% (inactive).

In the case of `CCOC(=O)c1cnc2ccc(C(=O)OC)cc2c1Nc1ccc2c(c1)OCCO2`, the double positive events in assay [1] turned out to be 63.9%. The vesicle binding response in assay [1] was 266% (inactive). In addition, the inhibition was 0.59% (inactive) in assay [2], -8.06% (inactive) in [6] and -2% (inactive) in assay [10]. Also, the superoxide response (% of plate) in [3] was 99.1% (inactive). Moreover, the aptamer binding inhibition in assay [4] was 6% (inactive). Further, the response in [5] is -25.7% (inactive); in assay [7], -27.9% (inactive). Also, the binding (% of control) in assay [8] is 97.4% (inactive). Also, the efflux inhibition (fraction of control) in assay [9] is 0.08 (inactive). In addition, the differentiation response in assay [11] was -0.06% (inactive).

Regarding `CC(=Nc1ccccc1)C1=C(O)CCCC1=O`, in assay [1], the double positive events amounted to 61.6%. For the same compound, in [1], the vesicle binding response is 312% (inactive). Moreover, the results for the inhibition in [2], in assay [6] and in [10] were 13.8% (inactive), -9.14% (inactive) and 0% (inactive), respectively. Besides, the superoxide response (% of plate) in assay [3] was 104% (inactive). Also, the aptamer binding inhibition in [4] is 1% (inactive). Also, the response in assay [7] was 8.27% (inactive). In [8], the binding (% of control) is 97.7% (inactive). In assay [9], the efflux inhibition (fraction of control) is -0.24 (inactive). Moreover, the differentiation response in [11] is -21.2% (inactive).

In turn, `COc1ccc(N2C(=O)[C@@H]3Cc4ccccc4CN3C2=O)cc1` showed a double positive events in assay [1] of 63.2%. For the same compound, the vesicle binding response in [1] is 211% (inactive). In addition, the inhibition in [2] was 14.6% (inactive); in [6], -2.78% (inactive); in assay [10] it was 7% (inactive). Further, in assay [3], the superoxide response (% of plate) is 89.7% (inactive). Further, in assay [4], the aptamer binding inhibition was 5% (inactive). The values for the response in [5] and in [7] were 12.1% (inactive) and -2.4% (inactive), respectively. Moreover, the binding (% of control) in assay [8] is 107% (inactive). Moreover, in [9], the efflux inhibition (fraction of control) was 0.01 (inactive). Also, in assay [11], the differentiation response is 18.4% (inactive).

In assay [1], `CC(=O)/C=C/c1ccc(C)o1` had a double positive events of 62.2%. For the same compound, the vesicle binding response in assay [1] is 175% (inactive). In addition, the inhibition in assay [2] is 5.03% (inactive); in assay [6] it was 15.9% (inactive); in [10], 3% (inactive). Besides, in assay [3], the superoxide response (% of plate) is 95.6% (inactive). Also, the aptamer binding inhibition in assay [4] is -4% (inactive). In addition, the response in [5] was 14.7% (inactive); in assay [7], 0.22% (inactive). The binding (% of control) in assay [8] is 102% (inactive). In assay [9], the efflux inhibition (fraction of control) is 0.51 (active). Besides, the differentiation response in [11] is 28% (inactive).

In [1], `C(=C/c1nccc2c1[nH]c1ccccc12)/c1ccc2c(c1)OCO2` showed a double positive events of 58.5%. Moreover, in [1], the vesicle binding response was 170% (inactive). Moreover, the inhibition in [2] was -239% (inactive); in assay [6] it was 23.3% (inactive); in assay [10] it was 8% (inactive). The superoxide response (% of plate) in assay [3] was 93.4% (inactive). Besides, in assay [4], the aptamer binding inhibition is -1% (inactive). In addition, in assay [7], the response was 1.54% (inactive). Also, the binding (% of control) in assay [8] is 144% (inactive). Also, in assay [9], the efflux inhibition (fraction of control) is -0.35 (inactive). Besides, the differentiation response in assay [11] was -18% (inactive).

As to `Cc1ccc2[nH]c3c(=O)n(CCCN4CCN(C)CC4)cnc3c2c1`, in [1], the double positive events is 60.7%. In addition, the vesicle binding response in assay [1] was 195% (inactive). The values for the inhibition in assay [2], in assay [6] and in [10] were 7.22% (inactive), 24.8% (inactive) and 12% (inactive), respectively. For the same compound, in assay [3], the superoxide response (% of plate) was 99.9% (inactive). Besides, in assay [4], the aptamer binding inhibition is 4% (inactive). Besides, the response in assay [7] is -6.94% (inactive). The binding (% of control) in [8] was 99.3% (inactive). In [9], the efflux inhibition (fraction of control) was -0.2 (inactive). In assay [11], the differentiation response is 30.5% (inactive).

The term inhibition denotes the drop in the measured response relative to a control, in per cent.

Values taken from PubChem BioAssay.
